From PubChem BioAssay (NCI) come the findings set out here.

This is part of a sample that, as a whole, favours compounds with a hit. Of some 83,000 tested, about 20% had one in any assay.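 Plates (96-well) were seeded with cells, treated with compound at one concentration, and incubated for 48 hours before percent growth was determined.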 Unmarked numbers belong to inactive results. Activity calls are given as the source filed them. Rule for the calls: active = growth percent below 10; inactive = the rest.

Test systems include T-47D breast; BT-549 breast; MDA-MB-435 melanoma; SW-620 colon; MCF7 breast; HCT-116 colon; HCC-2998 colon; KM12 colon.
Holding throughout (assay): NCI-60 one-dose screen, 48 h (100 = growth as untreated, 0 = no growth, -100 = all killed)
Common to all, as to conditions: 10 µM unless noted

Take `COc1ccc(C/C(C)=C(\c2ccc(OCCN3CCCCCC3)cc2)c2ccc(OC(=O)C3CCCCC3)cc2)cc1`: the growth with T-47D breast is 38.1%; in the assay with BT-549 breast it was 83.7%; in the assay on MDA-MB-435 melanoma, 68.8%; in the assay with SW-620 colon, 64.8%; with MCF7 breast, 29.3%; in the assay with HCT-116 colon, 38.5%. In addition, the growth was 56.9% with HCC-2998 colon and 63.1% with KM12 colon.

Turning to `O=C(O)c1ccc(=O)[nH]n1`, the growth was 105% in the assay with T-47D breast; 106% with BT-549 breast; 112% in the assay with MDA-MB-435 melanoma; 102% with SW-620 colon; 97.2% with MCF7 breast; 106% in the assay with HCT-116 colon. The growth in the assay with KM12 colon was 123%.

For `Cc1ccc(-c2nc(/C=N/Nc3cc(C)nc4ccc(Br)cc34)c(C)o2)cc1`, the growth is -8.4% (active) in the assay with T-47D breast; 86.3% in the assay on BT-549 breast; -95.1% (active) with MDA-MB-435 melanoma; -84.7% (active) with SW-620 colon; -78.6% (active) in the assay on MCF7 breast; -65.8% (active) in the assay with HCT-116 colon. The growth in the assay with HCC-2998 colon was -63.4% (active); in the assay with KM12 colon, -39.9% (active).

As to `COc1ccc(C(=O)/C=C/c2cc3ccccc3[nH]c2=O)cc1`, the growth was 33.8% in the assay with T-47D breast; 21.3% in the assay with BT-549 breast; 29.9% in the assay on MDA-MB-435 melanoma; -21% (active) in the assay on SW-620 colon; 15% with MCF7 breast; 8.02% (active) with HCT-116 colon. In addition, the growth with KM12 colon is -32% (active).

As for `C/C=C/C(N)=O`, the growth was 115% with T-47D breast; 99.7% in the assay on BT-549 breast; 96.4% in the assay with MDA-MB-435 melanoma; 92.1% in the assay with MCF7 breast; 98.4% in the assay on HCT-116 colon; 109% in the assay on HCC-2998 colon. Further, in the assay with KM12 colon, the growth is 103%.

As to `COc1cc(C2CC(=O)Nc3c2cnn3Cc2ccco2)cc2c1OCCO2` (centres undefined), the growth in the assay with T-47D breast was 88.8%; in the assay on BT-549 breast, 87.7%; in the assay on MDA-MB-435 melanoma it was 4.28% (active); in the assay on SW-620 colon, 56.6%; in the assay with MCF7 breast, 54.1%; in the assay with HCT-116 colon, 72.5%. Moreover, in the assay on KM12 colon, the growth was 48.4%.

`NS(=O)(=O)N(c1cc(C(F)(F)F)cc(C(F)(F)F)c1)C1CCN(Cc2ccc(F)cc2)CC1`: the growth in the assay on T-47D breast is 37.2%; in the assay with BT-549 breast, 81%; in the assay with MDA-MB-435 melanoma, 70.1%; in the assay on MCF7 breast it was 49.6%; in the assay on HCT-116 colon it was 38%; in the assay with HCC-2998 colon it was -50.4% (active). Also, the growth in the assay on KM12 colon was 40.2%.

Take `Cn1c2ccccc2c2c3c(c4c5ccccc5n(CCCCCC#N)c4c21)C(=O)N(O)C3=O`: the growth in the assay with T-47D breast is 17.4%; with BT-549 breast it was 18.5%; in the assay on MDA-MB-435 melanoma, 20.9%; in the assay with MCF7 breast it was 7.79% (active); in the assay with HCT-116 colon it was -19.4% (active); in the assay on HCC-2998 colon, 25.3%. Further, the growth in the assay on KM12 colon was 16.6%.

As for `CCN(CC)CCCCNc1ccc(NCCCCN(CC)CC)c2c1C(=O)c1ccccc1C2=O`, the growth in the assay on T-47D breast was 122%; with BT-549 breast, 95.6%; in the assay with MDA-MB-435 melanoma, 56%; in the assay on SW-620 colon, -7.96% (active); in the assay on MCF7 breast, 79.1%; with HCT-116 colon, -58.4% (active). In addition, the growth in the assay with KM12 colon is 26.9%.

As for `CCCCNc1ccc2c3c1cccc3c(=O)n1c3ccccc3nc21`, the growth in the assay on T-47D breast is 35.7%; in the assay on BT-549 breast it was 98.2%; in the assay with MDA-MB-435 melanoma it was 111%; in the assay with MCF7 breast, 10.3%; in the assay with HCT-116 colon it was 86.7%; in the assay with HCC-2998 colon it was 74%. For the same compound, the growth with KM12 colon was 77.7%.

For the compound `NC(N)=Nc1ccc(S(=O)(=O)O)cc1`, the growth in the assay on T-47D breast is 114%; in the assay on BT-549 breast, 119%; with MDA-MB-435 melanoma, 106%; in the assay on SW-620 colon, 103%; in the assay on MCF7 breast it was 102%; in the assay with HCT-116 colon, 107%. Also, the growth with KM12 colon was 116%.

Take `CCOC(=O)CC(=O)c1c(C)cc(C)cc1C`: the growth was 121% in the assay with T-47D breast; 93.5% in the assay on BT-549 breast; 98.6% in the assay on MDA-MB-435 melanoma; 103% in the assay with SW-620 colon; 97.5% with MCF7 breast; 91.2% in the assay with HCT-116 colon. Also, the growth in the assay on KM12 colon is 95.5%.

For the compound `O=C1CC(c2nc3ccccc3[nH]2)CN1C1CCCCC1` (centres undefined), the growth in the assay on T-47D breast is 95.6%; with BT-549 breast it was 97.7%; in the assay with MDA-MB-435 melanoma, 107%; with MCF7 breast, 89.7%; in the assay with HCT-116 colon, 109%; in the assay with HCC-2998 colon, 98.7%. Also, in the assay with KM12 colon, the growth is 107%.

As to `NC(=S)N/N=C/c1cc(-c2cccc(N)c2)ccn1`, the growth is 10.8% with T-47D breast; 55.4% in the assay on BT-549 breast; 32.9% in the assay on MDA-MB-435 melanoma; 35.6% with SW-620 colon; 21.9% in the assay with MCF7 breast; 28.4% with HCT-116 colon. In addition, the growth in the assay with KM12 colon is 30%.

Take `Cc1ccn2c(-c3csc(Nc4cccc(O)c4)n3)c(C)nc2c1`: the growth is 34% in the assay with T-47D breast; 25% in the assay on BT-549 breast; -34.6% (active) in the assay on MDA-MB-435 melanoma; 33.4% in the assay with SW-620 colon; 6.08% (active) in the assay with MCF7 breast; 27.6% in the assay on HCT-116 colon. Moreover, the growth in the assay with KM12 colon was 29.9%.

For `CCCCCCCCCCCCCCCCCCSC1=CC(=O)C(OC)=C(OC)C1=O`, the growth in the assay with T-47D breast is 87.9%; in the assay on BT-549 breast it was 111%; with MDA-MB-435 melanoma, 68.2%; in the assay with SW-620 colon, 81.5%; in the assay on MCF7 breast, 96.8%; in the assay on HCT-116 colon, 97.9%. The growth in the assay on KM12 colon was 94.4%.

As for `CC(=O)Oc1ccc(Nc2c3ccccc3nc3ccccc23)cc1`, the growth was 7.4% (active) in the assay with T-47D breast; 55.2% with BT-549 breast; 8.19% (active) with MDA-MB-435 melanoma; 3.73% (active) in the assay on SW-620 colon; 3.91% (active) with MCF7 breast; 14% in the assay on HCT-116 colon. The growth in the assay with KM12 colon is 18.1%.

For the compound `COc1ccc(-c2cc(NC(=O)Nc3ccc(O)cc3)no2)cc1`, the growth with T-47D breast was 70.5%; in the assay on BT-549 breast, 64.5%; in the assay with MDA-MB-435 melanoma, 67.6%; in the assay with MCF7 breast it was 70.2%; in the assay with HCT-116 colon, 90%; in the assay with HCC-2998 colon, 82.7%. Also, the growth in the assay with KM12 colon is 20.8%.

For `COC(=O)[C@H](C(C)C)n1c(=O)c2cc(OC)c(OC)cc2c2cnc3[nH]ccc3c21`, the growth with T-47D breast was 14.8%; in the assay with BT-549 breast, 21.2%; with MDA-MB-435 melanoma, 75.1%; in the assay with MCF7 breast, 26.2%; with HCT-116 colon it was 41.4%; with HCC-2998 colon it was 62%. In the assay with KM12 colon, the growth is 18.4%.

As for `COc1ccc(C(=O)c2sc3nc(-c4ccccc4OC)ccc3c2N)cc1OC`, the growth with T-47D breast was 26.4%; in the assay with BT-549 breast it was 20.9%; in the assay on MDA-MB-435 melanoma, 31.7%; with SW-620 colon, 73.6%; in the assay with MCF7 breast, 62.1%; in the assay on HCT-116 colon, 39.3%. For the same compound, the growth with KM12 colon was 46.1%.

Regarding `O=C(/C=C/c1ccc(Cl)cc1)c1ccc(O)c(CN2CCN(c3cc4c(cc3F)c(=O)c(C(=O)O)cn4C3CC3)CC2)c1`, the growth in the assay on T-47D breast is 53.4%; in the assay on BT-549 breast it was 46.3%; in the assay on MDA-MB-435 melanoma, 52%; with MCF7 breast, 45.6%; with HCT-116 colon, 12.6%; in the assay on HCC-2998 colon it was 59.4%. Further, in the assay on KM12 colon, the growth is 59.3%.

Turning to `CC[C@@H](C)OC(=O)c1nn(C(C)=O)c2ccccc12`, the growth was 103% in the assay with T-47D breast; 105% in the assay with BT-549 breast; 103% in the assay on MDA-MB-435 melanoma; 107% in the assay with SW-620 colon; 83.6% in the assay on MCF7 breast; 104% in the assay on HCT-116 colon. For the same compound, the results for the growth in the assay on HCC-2998 colon and with KM12 colon were 96.4% and 103%, respectively.

`COc1c(C2CC(=O)Nc3c2cnn3Cc2ccco2)cc2c(c1OC)OCO2` (centres undefined): the growth in the assay on T-47D breast is 55.6%; with BT-549 breast, 8.74% (active); in the assay with MDA-MB-435 melanoma, -58.4% (active); with SW-620 colon, 23%; in the assay with MCF7 breast it was 12.8%; in the assay with HCT-116 colon it was 12.8%. Further, the growth with KM12 colon was 16.8%.

As to `CS(=O)(=O)c1c(Nc2ccccc2)n[nH]c1N`, the growth was 104% in the assay with T-47D breast; 89.1% with BT-549 breast; 107% in the assay on MDA-MB-435 melanoma; 112% with SW-620 colon; 101% in the assay on MCF7 breast; 103% in the assay on HCT-116 colon. The growth with KM12 colon is 118%.

With `COc1ccc(-c2cc(/C=C3\C(=O)Nc4ccc(Cl)cc43)[nH]n2)cc1`, the growth is 47.4% with T-47D breast; 55.4% in the assay with BT-549 breast; -27.4% (active) in the assay on MDA-MB-435 melanoma; 17% in the assay with MCF7 breast; 26.8% in the assay on HCT-116 colon; 94.3% with HCC-2998 colon. Moreover, in the assay with KM12 colon, the growth is 43.8%.

With `CCCCCCCCSC1=CC(=O)C(OC)=C(OC)C1=O`, the growth with T-47D breast was -76.6% (active); with BT-549 breast it was 68.8%; in the assay with MDA-MB-435 melanoma, 7.62% (active); in the assay on SW-620 colon, -60.5% (active); in the assay with MCF7 breast, 13.1%; in the assay on HCT-116 colon, -49.9% (active). The growth in the assay on KM12 colon was 29.5%.

As for `CCOC(=O)c1cnc2ccc(Br)cc2c1Nc1cccc(S(=O)(=O)NC)c1`, the growth in the assay with T-47D breast was 86%; with BT-549 breast, 101%; in the assay with MDA-MB-435 melanoma it was 105%; in the assay with MCF7 breast, 91.3%; in the assay with HCT-116 colon, 84.7%; with HCC-2998 colon, 97%. In the assay on KM12 colon, the growth was 98.7%.

Take `Nc1ccc2c(c1)C(=O)NC2=O`: the growth in the assay on T-47D breast was 93.5%; with BT-549 breast, 117%; with MDA-MB-435 melanoma it was 92.2%; in the assay with MCF7 breast, 96.5%; in the assay with HCT-116 colon, 97.8%; with HCC-2998 colon, 95.2%. For the same compound, in the assay on KM12 colon, the growth was 98.8%.
